Values joined by “and” are separate entries in the source; they are usually repeats but may differ in a detail not shown here. Equal values may be shown once. A number with no mark means an inactive call. Results filed as inconclusive are left out. Where a call stands in place of a potency, no number is given. Active and inactive are the calls of the source. Unless noted, calls follow the shape of the dose curve; as a rule, active = well fitted curve in the direction sought with a large enough effect; inconclusive = small, poorly fitted or top-dose-only effect, or another doubt; inactive = no such curve, though single readings can be large; an effect the other way counts as inactive or inconclusive.
What was measured:
[1] = molecular target: Tumor susceptibility gene 101 protein (Homo sapiens) (UniProt Q99816); assay: qHTS Assay for Iinhibitors of HIV-1 Budding by Blocking the Interaction of PTAP/TSG101: Hit Validation (AID 651600); also: potency is read from the fitted curve at half-maximal effect; nearly all actives have a fitted effect of over 70% in size
How it was run: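 Tsg101 binding domain 10 uM + FITC-PTAP peptide 50 nM (final), 10 mM HEPES pH 7.5/0.15 M NaCl/0.01% Tween 20/3 mM EDTA/0.1 mM TCEP; 20 min RT; FP read, FITC filters.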

[2] = molecular target: Cytochrome P450 2D6 (Homo sapiens) (UniProt P10635); assay: Cytochrome P450 family 2 subfamily D member 6 (CYP2D6) small molecule antagonists: luciferase biochemical (cell-free) qHTS assay (AID 1645840; active = well fitted curve in the direction sought with a large enough effect in the repeat runs; an effect the other way counts as inactive or inconclusive; also: potency is read from the fitted curve at half-maximal effect; nearly all actives have a fitted effect of over 55% in size)
How it was run: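 P450-Glo CYP2D6 system: proluciferin substrate converted by enzyme to luciferin, read by luminescence proportional to activity. Enzyme-substrate mix with compound 10 min at room temperature, then NADPH regeneration 1 h before detection reagent.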

[3] = molecular target: Cytochrome P450 3A4 (Homo sapiens) (UniProt P08684); assay: Cytochrome P450 family 3 subfamily A member 4 (CYP3A4) small molecule antagonists: luciferase qHTS assay (AID 1645841; active = well fitted curve in the direction sought with a large enough effect in the repeat runs; an effect the other way counts as inactive or inconclusive; also: nearly all actives have a fitted effect of over 45% in size)
How it was run: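 P450-Glo CYP3A4 enzyme with proluciferin substrate was preincubated with DMSO-dissolved compounds for 10 min at room temperature. NADPH regeneration solution started a 1 h reaction. Detection reagent stopped it, and luminescence was read after 20 min.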

[4] = molecular target: Cytochrome P450 2C9 (Homo sapiens) (UniProt P11712); assay: Cytochrome P450 family 2 subfamily C member 9 (CYP2C9) small molecule antagonists: luciferase biochemical (cell-free) qHTS assay (AID 1645842; active = well fitted curve in the direction sought with a large enough effect in the repeat runs; an effect the other way counts as inactive or inconclusive; also: series mostly up to about 57 µM; nearly all actives have a fitted effect of over 55% in size)
How it was run: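 P450-Glo CYP2C9 system: proluciferin substrate with enzyme in mix containing 0.4% BSA, 10 min at room temperature, then NADPH regeneration solution added and incubated 1 h at 37C. Detection reagent stopped reaction; luminescence read after 20 min as RLU.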

[5] = molecular target: Dual specificity protein kinase CLK4 (Homo sapiens) (UniProt Q9HAZ1); assay: qHTS Assay for Inhibitors of CDC-like Kinase 4 (Kinase-Glo Assay) (AID 1770); also: series mostly up to about 67 µM; nearly all actives have a fitted effect of over 65% in size
How it was run: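 Readout: Kinase-Glo luminescence from ATP left after a 4.5 h room-temperature reaction of 25 nM Clk4 with 100 uM RS peptide and 1 uM ATP (final). Buffer: 25 mM Tris pH 7.5, 10 mM MgCl2.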

[6] = molecular target: Dual specificity protein kinase CLK4 (Homo sapiens) (UniProt Q9HAZ1); assay: qHTS Assay for Inhibitors of CDC-like Kinase 4 (ADP-FP Assay) (AID 1795);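 also: recombinant human CLK4 phosphorylating RS repeat peptide at 1 µM ATP; series mostly up to about 50 µM; nearly all actives have a fitted effect of over 60% in size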
How it was run: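 FP readout: Orange Transcreener ADP2 tracer (4 nM) plus ADP antibody, read after 30 min at room temperature. Kinase step: 6.25 nM Clk4, 100 uM RS peptide, 1 uM ATP, pH 7.5, 1 h.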

[7] = molecular target: DNA dC->dU-editing enzyme APOBEC-3G (Homo sapiens) (UniProt Q9HC16); assay: qHTS for inhibitors of Vif-A3G interactions: Validation (AID 588379)
How it was run: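 Yellow fluorescence (Ex 488, Em 500-530) of Vif-coexpressing HeLa A3G-eYFP cells, scanned by Acumen cytometer, reports blocked A3G degradation. Cells plated at 700/well overnight at 37 deg C before compound addition, then a further overnight compound incubation at 37 deg C.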

[8] = Counterscreen for APE1 Inhibitors: Fluorescent Dye Displacement Validation Assay (AID 1707)
How it was run: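 Reaction mixture of 250 nM Thiazole Orange and 50 nM double-stranded abasic-site DNA was dispensed, compounds were pin-transferred, and fluorescence was read at endpoint (480 nm ex, 540 nm em). Reduced fluorescence indicated dye displacement by DNA binding.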

[9] = molecular target: Voltage-gated inwardly rectifying potassium channel KCNH2 (Homo sapiens) (UniProt Q12809); assay: qHTS Assay for Small Molecule Inhibitors of the Human hERG Channel Activity (AID 588834);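 also: top concentration of the series differs between compounds; lower thallium flux fluorescence means stronger hERG block; nearly all actives have a fitted effect of over 50% in size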
How it was run: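 Thallium-flux (FluxOR) read-out on FDSS: fluorescence read 10 s before and 2 min after stimulation buffer. hERG-BacMam-transduced U2OS cells, compound exposure about 10 min. AC50 by standard Hill equation.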

[10] = molecular target: Rap guanine nucleotide exchange factor 4 (Homo sapiens) (UniProt Q8WZA2); assay: Confirmatory qHTS for agonist of cAMP-regulated guanine nucleotide exchange factor 4 (EPAC2) (AID 1645884);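 also: nucleotide exchange releases bodipy-GDP from Rap1 and this lowers its fluorescence; nearly all actives have a fitted effect of over 65% in size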
[11] = molecular target: Endonuclease 4 (Escherichia coli (strain K12)) (UniProt P0A6C1); assay: Counterscreen for APE1 Inhibitors: qHTS Validation Assay for Inhibitors of Endonuclease IV (AID 1708)
How it was run: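 Enzyme (2 nM) + compound, 15 min RT; add 50 nM TAMRA/BHQ-2 THF-site dsDNA; kinetic read ex525/em598, 3 reads/60 s; activity = read 3 − read 1. Buffer Tris pH 7.5, 50 mM NaCl, 2 mM MgCl2, DTT, Tween-20.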

[12] = Quantitative high throughput screen for delayed death inhibitors of the malarial parasite plastid, 96 hour incubation (AID 488745); also: potency is read from the fitted curve at half-maximal effect; nearly all actives have a fitted effect of over 70% in size
How it was run: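 Readout is firefly luciferase luminescence from an integrated reporter in P. falciparum; lower signal marks inhibited growth. Cultures at 2% hematocrit and 0.1% parasitemia were treated with compound across two generations (96 h, 37 C, 5% CO2).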

[13] = Quantitative high throughput screen for delayed death inhibitors of the malarial parasite plastid, 48 hour incubation (AID 488752); also: potency is read from the fitted curve at half-maximal effect; nearly all actives have a fitted effect of over 65% in size
How it was run: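 First, compound was pinned into RPMI 1640 medium containing 0.5% Albumax. Next, reporter-parasite-infected erythrocytes were added to 2% hematocrit and 0.1% parasitemia. After 48 h at 37 C under 5% CO2, luciferase detection reagent was added and luminescence read.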

[14] = molecular target: Nuclear receptor subfamily 1 group I member 3 (Homo sapiens) (UniProt Q14994); assay: Primary qHTS for antagonist of constitutive androstane receptor (CAR) against the NCATS DSHEA and TCM libraries (AID 1794836); also: series mostly up to about 40 µM
How it was run: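 HepG2 cells stably carrying hCAR and a CYP2B6 luciferase reporter (2,500 cells/well) attached for 5 h, then received compounds with 48 uM CITCO for 24 h at 37C. ONE-Glo luminescence read antagonism; CellTiter-Fluor (405/540 nm) gave viability.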

[15] = molecular target: Nuclear receptor subfamily 1 group I member 3 (Homo sapiens) (UniProt Q14994); assay: Primary qHTS for agonist of constitutive androstane receptor (CAR) against the NCATS DSHEA and TCM libraries (AID 1794839); conditions: Potency: CAR antagonist co-added at 0.75 µM unless noted;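 also: HepG2 cells expressing human CAR with a CYP2B6 reporter plus PK11195 antagonist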
How it was run: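 Luminescence from ONE-Glo luciferase was the agonist read-out in HepG2-CYP2B6-hCAR cells exposed 24 h to test substances. Wells also held the CAR antagonist PK11195 at 0.75 µM final. Viability was by CellTiter-Fluor fluorescence.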

[16] = molecular target: Cytochrome P450 3A4 (Homo sapiens) (UniProt P08684); assay: qHTS for inhibitors of CYP3A4 against the NCATS DSHEA and TCM libraries (AID 1919971);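 also: inhibition lowers luminescence from luciferin made by CYP3A4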
How it was run: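 Concentration-response screening with isoform-matched pro-luciferin substrates. The CYP reaction was initiated by NADPH regenerating solution and ran 30-45 min in darkness at room temperature.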

[17] = molecular target: Androgen receptor (Homo sapiens) (UniProt P10275); assay: qHTS assay for small molecule agonists of androgen receptor signaling (AID 588515; active = well fitted curve in the direction sought with a large enough effect in the signal ratio, with a control signal flat; the % refers to the signal ratio); conditions: AR-UAS-bla HEK293, beta-lactamase ratio, agonist 16 h; active compounds read high
How it was run: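 Stimulation of an AR-responsive β-lactamase reporter in GripTite HEK293 cells was measured after 16 h compound exposure at 37 °C, via CCF4 fluorescence after 2 h RT. EC50 from Hill fits, normalized to R1881 at 30 nM.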

[18] = molecular target: Androgen receptor (Homo sapiens) (UniProt P10275); assay: qHTS assay for small molecule antagonists of androgen receptor signaling (AID 588516; active = well fitted curve in the direction sought with a large enough effect in the signal ratio, with a control signal flat, not every such curve was filed as active; the % refers to the signal ratio; also: potency is read from the fitted curve at half-maximal effect)
How it was run: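 HEK293 AR-UAS-bla cells, 10% dialyzed FBS medium; cpd titration + R1881 10 nM final, 16 h 37 C; CCF4 2 h RT; FRET ratio; IC50/efficacy via Hill fit.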

[19] = molecular target: Cytochrome P450 2D6 (Homo sapiens) (UniProt P10635); assay: qHTS for inhibitors of CYP2D6 against the NCATS DSHEA and TCM libraries (AID 1919972); also: potency is read from the fitted curve at half-maximal effect
How it was run: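 CYP2D6 enzyme with pro-luciferin substrate in manufacturer buffer (typically 100 mM KPO4), preincubated 15 min RT with substances (most at 19.5 nM upward); NADPH regeneration system (1x) started 30–45 min RT reaction; P450-Glo luminescence read after 30 min; quinidine as intraplate control.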

[20] = molecular target: Cytochrome P450 1A2 (Homo sapiens) (UniProt P05177); assay: qHTS for inhibitors of CYPIA2 against the NCATS DSHEA and TCM libraries (AID 1919976); also: potency is read from the fitted curve at half-maximal effect
How it was run: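 Enzyme and pro-luciferin substrate, or substrate alone as no-enzyme background, are pre-incubated with test samples for 15 min at room temperature. NADPH regeneration system (1x final) initiates a 30-45 min dark reaction; luciferase detection reagent follows before luminescence reading.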

Chain of Androgen receptor (Homo sapiens) (P10275 whole entry, looked up): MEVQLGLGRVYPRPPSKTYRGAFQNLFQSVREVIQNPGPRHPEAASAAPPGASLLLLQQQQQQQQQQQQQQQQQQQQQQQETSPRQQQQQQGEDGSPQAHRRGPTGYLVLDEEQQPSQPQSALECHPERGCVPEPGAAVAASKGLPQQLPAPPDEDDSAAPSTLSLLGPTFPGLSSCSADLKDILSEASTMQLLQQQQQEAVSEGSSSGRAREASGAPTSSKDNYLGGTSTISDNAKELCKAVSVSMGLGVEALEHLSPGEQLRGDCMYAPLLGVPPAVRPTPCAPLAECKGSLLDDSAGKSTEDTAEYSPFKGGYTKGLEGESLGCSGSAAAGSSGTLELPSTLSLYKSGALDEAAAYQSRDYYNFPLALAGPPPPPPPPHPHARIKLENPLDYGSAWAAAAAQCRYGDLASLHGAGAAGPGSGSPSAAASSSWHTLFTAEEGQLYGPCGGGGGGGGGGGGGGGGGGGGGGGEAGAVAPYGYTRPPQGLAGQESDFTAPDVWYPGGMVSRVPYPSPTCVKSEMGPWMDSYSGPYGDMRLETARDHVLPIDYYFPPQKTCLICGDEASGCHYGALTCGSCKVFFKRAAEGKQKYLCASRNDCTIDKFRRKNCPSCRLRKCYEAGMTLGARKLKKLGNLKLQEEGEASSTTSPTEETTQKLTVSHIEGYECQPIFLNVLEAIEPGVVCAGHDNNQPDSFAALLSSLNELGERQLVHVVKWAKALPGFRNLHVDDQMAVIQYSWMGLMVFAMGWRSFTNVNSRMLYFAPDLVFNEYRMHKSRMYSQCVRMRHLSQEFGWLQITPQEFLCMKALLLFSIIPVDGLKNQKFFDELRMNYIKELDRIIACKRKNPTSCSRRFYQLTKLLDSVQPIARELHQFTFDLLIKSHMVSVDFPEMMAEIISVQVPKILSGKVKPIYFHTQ
Chain of Cytochrome P450 2D6 (Homo sapiens) (P10635 whole entry, looked up): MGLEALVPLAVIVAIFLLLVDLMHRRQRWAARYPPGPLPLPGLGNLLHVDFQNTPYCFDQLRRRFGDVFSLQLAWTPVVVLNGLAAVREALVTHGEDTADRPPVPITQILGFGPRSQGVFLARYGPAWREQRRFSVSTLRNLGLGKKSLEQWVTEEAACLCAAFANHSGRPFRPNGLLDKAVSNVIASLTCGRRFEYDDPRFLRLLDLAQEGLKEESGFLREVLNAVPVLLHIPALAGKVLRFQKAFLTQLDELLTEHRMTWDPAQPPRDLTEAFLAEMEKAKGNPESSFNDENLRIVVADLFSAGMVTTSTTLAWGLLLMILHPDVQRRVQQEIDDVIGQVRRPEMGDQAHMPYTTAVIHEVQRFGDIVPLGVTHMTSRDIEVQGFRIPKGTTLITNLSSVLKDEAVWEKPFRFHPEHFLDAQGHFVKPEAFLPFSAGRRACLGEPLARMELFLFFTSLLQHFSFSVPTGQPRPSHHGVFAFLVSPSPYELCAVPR
Chain of Cytochrome P450 3A4 (Homo sapiens) (P08684 whole entry, looked up, canonical isoform): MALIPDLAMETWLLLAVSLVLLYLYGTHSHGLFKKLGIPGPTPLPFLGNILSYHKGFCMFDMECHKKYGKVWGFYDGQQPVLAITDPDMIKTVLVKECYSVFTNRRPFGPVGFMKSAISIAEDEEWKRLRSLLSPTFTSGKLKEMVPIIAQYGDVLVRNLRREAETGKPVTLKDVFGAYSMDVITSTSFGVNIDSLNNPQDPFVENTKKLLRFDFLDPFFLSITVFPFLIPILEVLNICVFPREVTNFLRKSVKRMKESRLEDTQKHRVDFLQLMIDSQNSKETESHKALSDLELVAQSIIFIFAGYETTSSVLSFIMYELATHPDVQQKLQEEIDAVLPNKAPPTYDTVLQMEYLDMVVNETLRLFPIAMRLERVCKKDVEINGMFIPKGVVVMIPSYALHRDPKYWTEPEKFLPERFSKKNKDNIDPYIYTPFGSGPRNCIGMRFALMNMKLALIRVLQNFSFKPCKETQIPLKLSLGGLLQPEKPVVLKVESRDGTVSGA
Chain of Nuclear receptor subfamily 1 group I member 3 (Homo sapiens) (Q14994 whole entry, looked up): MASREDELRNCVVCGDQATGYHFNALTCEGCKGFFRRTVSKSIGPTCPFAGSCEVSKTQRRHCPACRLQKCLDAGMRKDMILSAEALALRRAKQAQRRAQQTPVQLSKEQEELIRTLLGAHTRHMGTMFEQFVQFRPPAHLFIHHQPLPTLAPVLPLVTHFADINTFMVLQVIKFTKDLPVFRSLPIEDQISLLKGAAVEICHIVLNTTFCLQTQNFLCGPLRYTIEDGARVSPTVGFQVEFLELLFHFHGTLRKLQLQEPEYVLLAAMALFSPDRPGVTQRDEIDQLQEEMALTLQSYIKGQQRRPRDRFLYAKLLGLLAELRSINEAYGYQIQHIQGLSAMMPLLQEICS
Chain of Cytochrome P450 1A2 (Homo sapiens) (P05177 whole entry, looked up): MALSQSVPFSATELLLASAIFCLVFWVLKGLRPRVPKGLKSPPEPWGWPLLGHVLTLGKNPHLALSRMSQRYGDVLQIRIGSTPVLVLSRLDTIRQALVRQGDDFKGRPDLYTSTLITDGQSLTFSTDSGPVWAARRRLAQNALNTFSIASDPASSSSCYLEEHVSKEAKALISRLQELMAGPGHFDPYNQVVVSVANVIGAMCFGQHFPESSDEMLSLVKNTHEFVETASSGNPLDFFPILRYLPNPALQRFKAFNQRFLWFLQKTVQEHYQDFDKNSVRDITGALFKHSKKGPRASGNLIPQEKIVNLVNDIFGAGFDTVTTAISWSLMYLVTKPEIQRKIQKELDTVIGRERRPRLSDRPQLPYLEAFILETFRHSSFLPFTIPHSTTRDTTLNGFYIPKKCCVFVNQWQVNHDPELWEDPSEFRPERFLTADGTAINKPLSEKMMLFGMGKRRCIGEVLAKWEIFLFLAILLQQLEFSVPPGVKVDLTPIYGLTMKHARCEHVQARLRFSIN
Chain of Dual specificity protein kinase CLK4 (Homo sapiens) (Q9HAZ1 whole entry, looked up): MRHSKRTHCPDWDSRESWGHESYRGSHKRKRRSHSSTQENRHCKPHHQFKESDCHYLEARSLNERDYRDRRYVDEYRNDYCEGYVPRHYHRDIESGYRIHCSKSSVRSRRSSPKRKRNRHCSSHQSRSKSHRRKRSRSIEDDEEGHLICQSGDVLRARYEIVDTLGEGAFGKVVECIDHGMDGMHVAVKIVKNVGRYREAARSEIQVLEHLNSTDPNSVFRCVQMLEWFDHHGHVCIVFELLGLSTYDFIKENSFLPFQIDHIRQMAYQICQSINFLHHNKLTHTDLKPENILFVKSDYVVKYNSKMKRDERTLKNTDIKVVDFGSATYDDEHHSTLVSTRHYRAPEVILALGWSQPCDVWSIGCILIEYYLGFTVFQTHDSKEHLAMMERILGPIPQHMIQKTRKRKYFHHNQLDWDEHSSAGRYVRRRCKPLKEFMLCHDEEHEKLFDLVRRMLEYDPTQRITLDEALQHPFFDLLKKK
Chain of Cytochrome P450 2C9 (Homo sapiens) (P11712 whole entry, looked up): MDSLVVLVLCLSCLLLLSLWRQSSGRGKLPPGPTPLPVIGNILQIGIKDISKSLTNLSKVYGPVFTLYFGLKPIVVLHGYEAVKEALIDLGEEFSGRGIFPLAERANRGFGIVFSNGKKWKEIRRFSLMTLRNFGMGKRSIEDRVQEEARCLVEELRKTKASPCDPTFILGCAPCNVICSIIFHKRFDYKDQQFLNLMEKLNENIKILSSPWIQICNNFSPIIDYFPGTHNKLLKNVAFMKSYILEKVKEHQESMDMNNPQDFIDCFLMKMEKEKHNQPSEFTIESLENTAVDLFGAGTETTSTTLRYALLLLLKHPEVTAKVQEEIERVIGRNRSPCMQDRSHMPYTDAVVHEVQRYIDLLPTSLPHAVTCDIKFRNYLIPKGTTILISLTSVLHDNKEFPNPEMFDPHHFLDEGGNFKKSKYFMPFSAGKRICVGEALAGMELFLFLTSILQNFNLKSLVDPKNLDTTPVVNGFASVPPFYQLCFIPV
Chain of Voltage-gated inwardly rectifying potassium channel KCNH2 (Homo sapiens) (Q12809 whole entry, looked up): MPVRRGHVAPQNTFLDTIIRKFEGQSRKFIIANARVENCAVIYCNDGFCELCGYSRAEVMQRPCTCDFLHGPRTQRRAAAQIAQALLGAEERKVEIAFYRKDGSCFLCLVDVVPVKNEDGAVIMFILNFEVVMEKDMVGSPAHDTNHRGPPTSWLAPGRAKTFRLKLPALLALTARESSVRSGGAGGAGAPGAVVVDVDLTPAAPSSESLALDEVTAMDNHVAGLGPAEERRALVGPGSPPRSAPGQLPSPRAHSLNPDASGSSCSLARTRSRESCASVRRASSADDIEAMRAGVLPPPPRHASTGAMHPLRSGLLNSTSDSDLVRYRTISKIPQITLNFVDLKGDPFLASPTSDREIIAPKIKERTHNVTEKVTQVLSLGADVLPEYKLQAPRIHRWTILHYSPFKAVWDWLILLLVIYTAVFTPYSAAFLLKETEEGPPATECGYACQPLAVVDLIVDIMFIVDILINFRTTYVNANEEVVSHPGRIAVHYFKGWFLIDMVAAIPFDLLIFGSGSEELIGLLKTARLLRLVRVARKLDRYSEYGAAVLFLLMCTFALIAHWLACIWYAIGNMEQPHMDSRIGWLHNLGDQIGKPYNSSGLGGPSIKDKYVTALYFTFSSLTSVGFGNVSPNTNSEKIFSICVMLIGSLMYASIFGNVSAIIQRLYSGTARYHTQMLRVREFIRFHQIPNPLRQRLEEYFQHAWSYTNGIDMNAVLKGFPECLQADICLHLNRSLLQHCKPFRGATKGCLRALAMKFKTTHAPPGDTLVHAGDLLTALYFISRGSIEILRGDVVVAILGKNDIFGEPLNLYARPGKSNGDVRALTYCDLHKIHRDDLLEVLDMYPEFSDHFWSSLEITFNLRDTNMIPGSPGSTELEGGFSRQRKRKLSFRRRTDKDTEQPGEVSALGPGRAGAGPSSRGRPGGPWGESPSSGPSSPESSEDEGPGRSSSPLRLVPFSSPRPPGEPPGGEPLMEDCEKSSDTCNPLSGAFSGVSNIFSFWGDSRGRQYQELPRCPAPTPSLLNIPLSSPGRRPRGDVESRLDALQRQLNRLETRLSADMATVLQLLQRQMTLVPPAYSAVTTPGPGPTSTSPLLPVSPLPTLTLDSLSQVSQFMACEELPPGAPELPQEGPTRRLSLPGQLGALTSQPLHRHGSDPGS

Compound: CC1=NCCc2c1[nH]c1cc(O)ccc21
- Potency [1]: 3.26 µM (active)
- Potency [2]: 12 µM (active)
- outcome [3]: inactive
- Potency [4]: inactive

Compound: Clc1ccccc1-c1cncnc1NCCc1cnc[nH]1
- outcome [5]: inactive
- outcome [6]: inactive

Compound: Cc1nnc2ccc(-c3cccc(C(F)(F)F)c3)nn12
- outcome [7]: inactive

Compound: O=C(OC1CCN(CCCl)CC1)C(c1ccccc1)c1ccccc1
- outcome [8]: inactive
- Potency [9]: inactive
- activation [10]: 6.37% [at 17.1 µM, percent relative to cAMP agonist control]

Compound: CCCN1CCc2cc(O)cc3c2C1Cc1ccc(O)c(O)c1-3 (configuration not stated)
- Potency [11]: inactive
- Potency [12]: 3.29 µM (active)
- Potency [13]: 8.28 µM (active)

Compound: COc1ccc2c(c1O)-c1c(OC)c(OC)cc3c1[C@H](C2)N(C)CC3
- Potency [14]: inactive
- Potency [15]: inactive
- Potency [16]: inactive

Compound: O=S1OCC2C(CO1)C1(Cl)C(Cl)=C(Cl)C2(Cl)C1(Cl)Cl (configuration not stated)
- activation [17]: -11.1%
- Potency [18]: inactive

Compound: CCc1cccc(CC)c1N(COC)C(=O)CCl
- activation [17]: -10.2% and -10.1%
- Potency [18]: 44.7 µM (active)

Compound: COc1cc2c(cc1O)CC1c3c(cc(O)c(OC)c3-2)CCN1C (configuration not stated)
- Potency [14]: inactive
- Potency [19]: 11.2 µM (active)
- Potency [20]: 3.98 µM (active)

Compound: C=CCc1ccc2c(c1)OCO2
- Potency [15]: inactive
- Potency [16]: inactive
- Potency [19]: inactive
- Potency [20]: 15.8 µM (active)
